# Reference: PubChem BioAssay (NCATS)
# Inconclusive results are not listed. Unmarked numbers belong to inactive results. Calls of active or inactive are those of the source. The call rests on the fitted dose curve; in most records, active means well fitted cell-killing curve with a large enough effect; inconclusive means small, poorly fitted or top-dose-only effect, or effect the other way; inactive means no such curve, though single readings can be large or run the other way.
# What was measured:
# [1] = Quantitative High-Throughput drug screen in 47 multiple myeloma cell lines against the NCATS MIPE library collection: U266_ATCC cell viability assay (AID 1919864); conditions: U266 myeloma viability, CellTiter-Glo ATP luminescence, 48 h; series mostly up to 45.8 µM; further: nearly all actives have a fitted effect of over 35% in size; further: potency means the concentration at half of the fitted maximal effect
# Outline: (§1)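 500 cells/well per myeloma line exposed to pinned MIPE 4.0 compounds for 48 h at 37 °C, 5% CO2. Viability read as ATP by CellTiter-Glo luminescence, normalised to DMSO-only (100%) and media-only (0%) wells.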
# [2] = Quantitative High-Throughput drug screen in 47 multiple myeloma cell lines against the NCATS MIPE library collection: XG6_PLB cell viability assay (AID 1919865); conditions: XG6 myeloma viability, CellTiter-Glo ATP luminescence, 48 h; series mostly up to 45.8 µM; further: nearly all actives have a fitted effect of over 40% in size; further: potency means the concentration at half of the fitted maximal effect
# Outline: as §1
# [3] = Quantitative High-Throughput drug screen in 47 multiple myeloma cell lines against the NCATS MIPE library collection: XG1_PLB cell viability assay (AID 1919866); conditions: CellTiter-Glo ATP, 48 h; series mostly up to 45.8 µM; further: nearly all actives have a fitted effect of over 35% in size; further: potency means the concentration at half of the fitted maximal effect
# Outline: as §1
# [4] = Quantitative High-Throughput drug screen in 47 multiple myeloma cell lines against the NCATS MIPE library collection: PE2_PLB cell viability assay (AID 1919869); conditions: PE2_PLB myeloma cells viability, ATP luminescence, 48 h; series mostly up to 45.8 µM; further: nearly all actives have a fitted effect of over 35% in size; further: potency means the concentration at half of the fitted maximal effect
# Outline: as §1
# [5] = Quantitative High-Throughput drug screen in 47 multiple myeloma cell lines against the NCATS MIPE library collection: SKMM1_PLB cell viability assay (AID 1919863); conditions: SKMM1 myeloma viability, CellTiter-Glo ATP, 48 h; viability: active compounds read low; further: nearly all actives have a fitted effect of over 35% in size; further: potency means the concentration at half of the fitted maximal effect
# Outline: as §1
# [6] = Quantitative High-Throughput drug screen in 47 multiple myeloma cell lines against the NCATS MIPE library collection: PCM6_Riken cell viability assay (AID 1919870); conditions: CellTiter-Glo ATP, 48 h; series mostly up to 45.8 µM; further: nearly all actives have a fitted effect of over 30% in size; further: potency means the concentration at half of the fitted maximal effect
# Outline: as §1
# [7] = Quantitative High-Throughput drug screen in 47 multiple myeloma cell lines against the NCATS MIPE library collection: VP6_DJ cell viability assay (AID 1919867); conditions: ATP luminescence, 48 h; series mostly up to 45.8 µM; further: nearly all actives have a fitted effect of over 40% in size; further: potency means the concentration at half of the fitted maximal effect
# Outline: as §1
# [8] = Quantitative High-Throughput drug screen in 47 multiple myeloma cell lines against the NCATS MIPE library collection: RPMI8226_ATCC cell viability assay (AID 1919871); conditions: RPMI8226 myeloma viability, CellTiter-Glo ATP luminescence, 48 h; series mostly up to 45.8 µM; further: nearly all actives have a fitted effect of over 30% in size
# Outline: as §1
# [9] = Quantitative High-Throughput drug screen in 47 multiple myeloma cell lines against the NCATS MIPE library collection: UTMC2_PLB cell viability assay (AID 1919868); conditions: CellTiter-Glo ATP luminescence, 48 h; series mostly up to 45.8 µM; further: nearly all actives have a fitted effect of over 55% in size; further: potency means the concentration at half of the fitted maximal effect
# Outline: as §1
structure (smiles),measurement,setting,value
C=CCc1cc(OC)c(O)c(C(=O)NCCO)c1,Potency,[1],inactive
same,Potency,[2],inactive
same,Potency,[3],inactive
same,Potency,[4],inactive
CNC[C@H](O)c1ccc(O)c(O)c1,Potency,[5],12.1 µM (active)
same,Potency,[1],38.2 µM (active)
same,Potency,[2],inactive
same,Potency,[3],inactive
same,Potency,[6],inactive
Cc1ccc(C)c(OCCCC(C)(C)C(=O)O)c1,viability,[5],118%
same,Potency,[2],9.35 µM (active)
same,Potency,[3],16.6 µM (active)
same,Potency,[7],7.43 µM (active)
same,Potency,[8],inactive
O=C(CS(=O)Cc1ccco1)NCC=CCOc1cc(CN2CCCCC2)ccn1 (stereo unspecified),viability,[5],134%
same,Potency,[1],inactive
same,Potency,[2],14.8 µM (active)
same,Potency,[7],16.6 µM (active)
same,Potency,[4],inactive
Cn1c(NCCN(CCO)CCCc2ccc([N+](=O)[O-])cc2)cc(=O)n(C)c1=O,viability,[5],107%
same,Potency,[2],20.9 µM (active)
same,Potency,[3],26.4 µM (active)
same,Potency,[7],18.7 µM (active)
same,Potency,[8],inactive
CCOc1cc(CC(=O)N[C@@H](CC(C)C)c2ccccc2N2CCCCC2)ccc1C(=O)O,viability,[5],138%
same,Potency,[2],inactive
same,Potency,[3],inactive
same,Potency,[7],inactive
same,Potency,[8],inactive
OC(CN1CCN(c2cccc(Cl)c2)CC1)C(c1ccccc1)c1ccccc1 (stereo unspecified),Potency,[1],10.5 µM (active)
same,Potency,[4],inactive
COc1ccc2cc([C@H](C)C(=O)O)ccc2c1,viability,[5],105%
same,Potency,[1],inactive
same,Potency,[2],inactive
same,Potency,[9],23.5 µM (active)
same,Potency,[4],inactive
Clc1ccc(C(Cn2ccnc2)OCc2c(Cl)cccc2Cl)c(Cl)c1 (stereo unspecified),Potency,[5],26.4 µM (active)
same,Potency,[2],26.4 µM (active)
same,Potency,[3],20.9 µM (active)
same,Potency,[7],16.6 µM (active)
same,Potency,[6],14.8 µM (active)
Cc1cccc(-c2[nH]ncc2-c2ccc3ncccc3n2)n1,viability,[5],121%
same,Potency,[1],inactive
same,Potency,[2],inactive
same,Potency,[7],inactive
same,Potency,[8],inactive
C=C(c1ccc(C(=O)O)cc1)c1cc2c(cc1C)C(C)(C)CCC2(C)C,Potency,[1],inactive
same,Potency,[2],inactive
same,Potency,[6],inactive
C[C@@H](c1ncncc1F)[C@](O)(Cn1cncn1)c1ccc(F)cc1F,Potency,[2],5.26 µM (active)
same,Potency,[4],inactive
CN(C)c1ccc(O)c2c1C[C@H]1C[C@H]3[C@H](N(C)C)C(=O)C(C(N)=O)=C(O)[C@@]3(O)C(=O)C1=C2O,Potency,[1],5.9 µM (active)
same,Potency,[4],20.9 µM (active)
C[C@@H](N)C1CCC(C(=O)Nc2ccncc2)CC1 (stereo partly specified),viability,[5],141%
same,Potency,[2],5.9 µM (active)
same,Potency,[3],9.35 µM (active)
same,Potency,[9],6.62 µM (active)
same,Potency,[4],16.6 µM (active)
same,Potency,[6],14.8 µM (active)
Cc1nc2n(c(=O)c1CCN1CCC(c3noc4cc(F)ccc34)CC1)CCCC2,viability,[5],134%
same,Potency,[2],inactive
same,Potency,[3],inactive
same,Potency,[7],7.43 µM (active)
same,Potency,[4],inactive
same,Potency,[6],inactive
NC(=O)Cc1cccc(C(=O)c2ccccc2)c1N,viability,[5],121%
same,Potency,[2],inactive
same,Potency,[3],inactive
same,Potency,[6],inactive
same,Potency,[8],inactive
Cc1ncc([N+](=O)[O-])n1CC(C)O (stereo unspecified),viability,[5],126%
same,Potency,[3],10.5 µM (active)
same,Potency,[7],18.7 µM (active)
same,Potency,[9],18.7 µM (active)
N=C(N)c1ccc2cc(OC(=O)c3ccc(N=C(N)N)cc3)ccc2c1,Potency,[5],8.33 µM (active)
same,Potency,[2],inactive
same,Potency,[3],inactive
same,Potency,[7],5.26 µM (active)
same,Potency,[4],10.5 µM (active)
Cc1cc(O)c2c(c1)C(=O)c1cc(O)cc(O)c1C2=O,Potency,[5],20.9 µM (active)
same,Potency,[3],inactive
same,Potency,[7],inactive
same,Potency,[9],inactive
COC1=C(OC)C(=O)C(CCCCCCCCCCO)=C(C)C1=O,Potency,[2],20.9 µM (active)
same,Potency,[3],16.6 µM (active)
same,Potency,[7],14.8 µM (active)
same,Potency,[9],26.4 µM (active)
same,Potency,[4],26.4 µM (active)
same,Potency,[6],16.6 µM (active)
same,Potency,[8],inactive
Clc1ccc(C(Cn2ccnc2)OCc2ccc(Sc3ccccc3)cc2)c(Cl)c1 (stereo unspecified),Potency,[1],inactive
same,Potency,[3],23.5 µM (active)
same,Potency,[7],20.9 µM (active)
same,Potency,[9],33.2 µM (active)
same,Potency,[4],20.9 µM (active)
same,Potency,[6],18.7 µM (active)
Nc1nc(OCc2ccccc2)c2[nH]cnc2n1,viability,[5],128%
same,Potency,[2],16.6 µM (active)
same,Potency,[3],13.2 µM (active)
same,Potency,[7],7.43 µM (active)
same,Potency,[8],inactive
CC(C)c1ccc2oc3nc(N)c(C(=O)O)cc3c(=O)c2c1,Potency,[2],inactive
same,Potency,[3],inactive
same,Potency,[4],inactive
same,Potency,[6],inactive
CC(C)[N+]1(C)[C@@H]2CC[C@H]1CC(OC(=O)C(CO)c1ccccc1)C2 (stereo partly specified),viability,[5],150%
same,Potency,[1],inactive
same,Potency,[2],inactive
same,Potency,[7],14.8 µM (active)
same,Potency,[4],inactive
same,Potency,[8],inactive
CCN(CC)CCOc1ccc(Cc2ccccc2)cc1,Potency,[1],20.9 µM (active)
same,Potency,[2],inactive
same,Potency,[3],inactive
same,Potency,[9],inactive
same,Potency,[4],inactive
